From the supplement of paper PMC11732987, “Enantioselective OTUD7B fragment discovery through chemoproteomics screening and high-throughput optimisation” (Communications Chemistry, 2025)

How the values were obtained:
Assay in all cases: log2 ratio of Biotin-Ahx-Ub-VS probe labelling (fragment/DMSO); higher = less target engagement (more negative = stronger competition), active = hit call of the paper (q ≤ 0.05, log2 ratio ≤ -1)
Conditions in all cases: compound concentration: 200 uM; treatment time: 3 h
USP19 = target: T1, USP19 (UniProt O94966)
T1 sequence (whole entry): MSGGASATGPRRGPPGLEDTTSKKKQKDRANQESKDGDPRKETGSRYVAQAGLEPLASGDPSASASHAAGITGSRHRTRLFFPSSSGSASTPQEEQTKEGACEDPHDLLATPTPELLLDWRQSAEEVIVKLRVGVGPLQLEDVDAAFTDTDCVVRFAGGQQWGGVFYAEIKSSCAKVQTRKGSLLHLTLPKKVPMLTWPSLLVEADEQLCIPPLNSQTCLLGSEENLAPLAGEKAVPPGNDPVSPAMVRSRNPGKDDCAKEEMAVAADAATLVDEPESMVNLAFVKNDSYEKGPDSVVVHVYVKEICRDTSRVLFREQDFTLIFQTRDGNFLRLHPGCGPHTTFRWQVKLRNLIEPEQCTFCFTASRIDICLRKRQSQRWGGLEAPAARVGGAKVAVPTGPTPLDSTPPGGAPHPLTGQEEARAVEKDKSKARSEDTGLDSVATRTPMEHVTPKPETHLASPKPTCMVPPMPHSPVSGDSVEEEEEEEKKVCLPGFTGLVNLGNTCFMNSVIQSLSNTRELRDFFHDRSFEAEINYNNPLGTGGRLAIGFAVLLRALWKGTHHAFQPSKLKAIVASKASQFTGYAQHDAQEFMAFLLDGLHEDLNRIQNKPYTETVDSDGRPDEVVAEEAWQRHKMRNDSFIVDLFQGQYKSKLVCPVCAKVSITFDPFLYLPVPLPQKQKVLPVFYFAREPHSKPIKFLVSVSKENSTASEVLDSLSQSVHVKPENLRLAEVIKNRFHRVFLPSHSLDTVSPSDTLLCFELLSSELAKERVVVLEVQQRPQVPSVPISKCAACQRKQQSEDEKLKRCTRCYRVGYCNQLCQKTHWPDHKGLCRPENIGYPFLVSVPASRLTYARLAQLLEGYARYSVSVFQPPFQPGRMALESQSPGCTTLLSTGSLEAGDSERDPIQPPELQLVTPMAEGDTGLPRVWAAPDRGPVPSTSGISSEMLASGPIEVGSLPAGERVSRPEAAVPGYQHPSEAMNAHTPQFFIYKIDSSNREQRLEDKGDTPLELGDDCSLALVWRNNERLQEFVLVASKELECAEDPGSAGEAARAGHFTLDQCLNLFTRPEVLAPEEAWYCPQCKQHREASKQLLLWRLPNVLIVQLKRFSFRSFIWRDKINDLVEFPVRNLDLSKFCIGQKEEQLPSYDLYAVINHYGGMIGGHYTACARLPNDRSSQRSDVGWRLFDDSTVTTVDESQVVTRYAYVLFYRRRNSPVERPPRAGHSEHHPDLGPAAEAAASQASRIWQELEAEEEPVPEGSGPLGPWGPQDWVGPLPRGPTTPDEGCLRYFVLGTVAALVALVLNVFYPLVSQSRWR
Outline: (§1)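 HEK293T lysate in Tris/CHAPS/IGEPAL buffer with protease inhibitors (495 µg per sample) was given fragment at 200 µM or vehicle for 3 h, in triplicate. It then received Biotin-Ahx-Ub-VS at 0.5 µM final for 1 h. Labelled DUBs were NeutrAvidin-enriched, digested with LysC and trypsin, and run by diaPASEF LC-MS/MS. Values are average log2 fragment/vehicle ratios by unpaired t-test on global-median-normalised Spectronaut quantities of proteins with ≥2 unique peptides.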

USP24 = USP24 (UniProt Q9UPU5)
Sequence of USP24 (Q9UPU5 whole entry): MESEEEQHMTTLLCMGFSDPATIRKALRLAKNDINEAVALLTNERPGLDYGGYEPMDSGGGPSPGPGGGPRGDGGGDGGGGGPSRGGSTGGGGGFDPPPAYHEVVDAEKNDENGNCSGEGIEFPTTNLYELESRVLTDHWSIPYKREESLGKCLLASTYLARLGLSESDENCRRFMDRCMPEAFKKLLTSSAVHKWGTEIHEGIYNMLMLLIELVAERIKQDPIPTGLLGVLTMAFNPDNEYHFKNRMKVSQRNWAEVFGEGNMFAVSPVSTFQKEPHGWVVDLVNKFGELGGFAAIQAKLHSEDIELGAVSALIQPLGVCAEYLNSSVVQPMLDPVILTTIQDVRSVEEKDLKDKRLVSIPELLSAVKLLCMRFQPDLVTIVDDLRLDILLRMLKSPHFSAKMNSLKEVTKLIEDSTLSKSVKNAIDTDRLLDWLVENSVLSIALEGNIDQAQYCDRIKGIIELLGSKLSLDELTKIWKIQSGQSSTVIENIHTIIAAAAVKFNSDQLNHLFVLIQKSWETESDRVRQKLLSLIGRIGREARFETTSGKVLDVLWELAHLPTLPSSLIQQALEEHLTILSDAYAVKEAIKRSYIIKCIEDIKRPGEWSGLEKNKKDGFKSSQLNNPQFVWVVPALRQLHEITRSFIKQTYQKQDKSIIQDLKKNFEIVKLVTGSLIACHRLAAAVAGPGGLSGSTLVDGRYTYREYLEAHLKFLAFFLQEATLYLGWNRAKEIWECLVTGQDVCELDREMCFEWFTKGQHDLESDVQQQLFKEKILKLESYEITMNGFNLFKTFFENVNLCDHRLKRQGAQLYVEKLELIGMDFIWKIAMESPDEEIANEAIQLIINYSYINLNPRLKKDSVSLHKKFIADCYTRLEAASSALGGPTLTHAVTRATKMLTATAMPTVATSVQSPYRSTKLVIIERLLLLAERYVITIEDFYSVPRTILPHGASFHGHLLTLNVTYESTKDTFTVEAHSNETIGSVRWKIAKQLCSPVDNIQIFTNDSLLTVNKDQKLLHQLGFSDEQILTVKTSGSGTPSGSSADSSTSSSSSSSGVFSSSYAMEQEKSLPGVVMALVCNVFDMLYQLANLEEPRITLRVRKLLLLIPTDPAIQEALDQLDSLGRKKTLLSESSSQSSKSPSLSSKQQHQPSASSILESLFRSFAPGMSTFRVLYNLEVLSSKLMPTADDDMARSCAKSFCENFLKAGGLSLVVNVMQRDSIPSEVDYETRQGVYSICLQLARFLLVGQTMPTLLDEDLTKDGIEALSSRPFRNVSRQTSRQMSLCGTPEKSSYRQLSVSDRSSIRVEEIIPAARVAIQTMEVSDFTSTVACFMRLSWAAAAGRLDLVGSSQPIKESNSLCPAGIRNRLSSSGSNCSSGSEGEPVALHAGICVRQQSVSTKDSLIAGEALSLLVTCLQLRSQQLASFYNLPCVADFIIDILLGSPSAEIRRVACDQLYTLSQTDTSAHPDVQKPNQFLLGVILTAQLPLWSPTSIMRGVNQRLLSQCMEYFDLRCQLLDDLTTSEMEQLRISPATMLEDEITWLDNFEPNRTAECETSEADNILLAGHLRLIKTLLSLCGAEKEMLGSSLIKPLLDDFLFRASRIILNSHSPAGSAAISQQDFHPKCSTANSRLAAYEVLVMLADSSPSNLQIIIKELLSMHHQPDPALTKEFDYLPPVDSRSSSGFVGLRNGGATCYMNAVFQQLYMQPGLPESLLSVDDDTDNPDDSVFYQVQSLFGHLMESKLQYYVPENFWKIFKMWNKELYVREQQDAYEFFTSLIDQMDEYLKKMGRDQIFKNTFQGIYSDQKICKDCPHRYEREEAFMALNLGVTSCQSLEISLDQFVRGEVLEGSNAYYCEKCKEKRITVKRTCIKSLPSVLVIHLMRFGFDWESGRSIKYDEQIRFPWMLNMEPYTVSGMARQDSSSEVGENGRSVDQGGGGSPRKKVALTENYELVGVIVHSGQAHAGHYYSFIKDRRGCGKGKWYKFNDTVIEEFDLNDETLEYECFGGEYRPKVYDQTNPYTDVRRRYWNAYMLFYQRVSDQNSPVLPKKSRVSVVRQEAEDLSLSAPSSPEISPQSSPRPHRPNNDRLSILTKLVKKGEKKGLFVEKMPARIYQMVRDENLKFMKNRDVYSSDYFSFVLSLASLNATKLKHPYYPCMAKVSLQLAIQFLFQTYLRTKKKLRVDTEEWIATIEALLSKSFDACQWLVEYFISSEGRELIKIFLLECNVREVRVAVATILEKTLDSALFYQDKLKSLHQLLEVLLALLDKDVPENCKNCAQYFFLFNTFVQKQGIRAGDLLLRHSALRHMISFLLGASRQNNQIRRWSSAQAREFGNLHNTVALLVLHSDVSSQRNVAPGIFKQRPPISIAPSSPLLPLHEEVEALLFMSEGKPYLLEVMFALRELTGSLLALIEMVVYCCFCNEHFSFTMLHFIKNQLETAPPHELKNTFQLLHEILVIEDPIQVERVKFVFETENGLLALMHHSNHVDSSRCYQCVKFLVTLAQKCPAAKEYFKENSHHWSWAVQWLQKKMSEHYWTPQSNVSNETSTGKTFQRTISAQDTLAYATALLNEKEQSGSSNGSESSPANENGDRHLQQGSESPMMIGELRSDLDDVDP
Outline: as §1

USP25 = target: T2, USP25 (UniProt Q9UHP3)
T2 sequence (whole entry): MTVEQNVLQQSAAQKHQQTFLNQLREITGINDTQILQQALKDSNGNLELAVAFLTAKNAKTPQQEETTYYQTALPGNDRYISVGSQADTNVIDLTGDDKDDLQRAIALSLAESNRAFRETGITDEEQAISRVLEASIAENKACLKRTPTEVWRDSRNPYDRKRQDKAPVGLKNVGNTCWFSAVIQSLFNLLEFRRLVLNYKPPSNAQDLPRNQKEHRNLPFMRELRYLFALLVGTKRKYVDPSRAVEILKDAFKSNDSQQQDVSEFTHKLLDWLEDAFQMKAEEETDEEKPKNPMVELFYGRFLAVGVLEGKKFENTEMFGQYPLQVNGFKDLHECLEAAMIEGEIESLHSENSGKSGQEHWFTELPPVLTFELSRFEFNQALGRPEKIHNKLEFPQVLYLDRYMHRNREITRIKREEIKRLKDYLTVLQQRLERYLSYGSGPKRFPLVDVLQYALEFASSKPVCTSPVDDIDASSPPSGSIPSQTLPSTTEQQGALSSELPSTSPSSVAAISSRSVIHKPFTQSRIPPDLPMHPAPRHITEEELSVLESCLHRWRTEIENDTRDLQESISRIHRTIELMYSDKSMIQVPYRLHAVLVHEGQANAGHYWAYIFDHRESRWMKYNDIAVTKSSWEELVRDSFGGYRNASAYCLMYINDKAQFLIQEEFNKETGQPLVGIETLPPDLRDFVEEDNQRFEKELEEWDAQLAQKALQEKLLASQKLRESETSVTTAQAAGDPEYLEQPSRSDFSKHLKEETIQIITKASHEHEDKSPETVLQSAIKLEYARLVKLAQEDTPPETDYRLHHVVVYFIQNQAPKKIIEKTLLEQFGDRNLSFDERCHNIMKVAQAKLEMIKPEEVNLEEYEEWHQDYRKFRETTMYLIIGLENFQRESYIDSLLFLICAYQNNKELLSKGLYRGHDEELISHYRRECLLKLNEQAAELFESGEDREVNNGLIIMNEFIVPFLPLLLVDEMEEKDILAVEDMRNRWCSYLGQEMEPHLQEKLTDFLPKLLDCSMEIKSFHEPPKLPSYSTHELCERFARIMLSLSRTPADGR
Outline: as §1

USP28 = target: T3, USP28 (UniProt Q96RU2)
T3 sequence (whole entry): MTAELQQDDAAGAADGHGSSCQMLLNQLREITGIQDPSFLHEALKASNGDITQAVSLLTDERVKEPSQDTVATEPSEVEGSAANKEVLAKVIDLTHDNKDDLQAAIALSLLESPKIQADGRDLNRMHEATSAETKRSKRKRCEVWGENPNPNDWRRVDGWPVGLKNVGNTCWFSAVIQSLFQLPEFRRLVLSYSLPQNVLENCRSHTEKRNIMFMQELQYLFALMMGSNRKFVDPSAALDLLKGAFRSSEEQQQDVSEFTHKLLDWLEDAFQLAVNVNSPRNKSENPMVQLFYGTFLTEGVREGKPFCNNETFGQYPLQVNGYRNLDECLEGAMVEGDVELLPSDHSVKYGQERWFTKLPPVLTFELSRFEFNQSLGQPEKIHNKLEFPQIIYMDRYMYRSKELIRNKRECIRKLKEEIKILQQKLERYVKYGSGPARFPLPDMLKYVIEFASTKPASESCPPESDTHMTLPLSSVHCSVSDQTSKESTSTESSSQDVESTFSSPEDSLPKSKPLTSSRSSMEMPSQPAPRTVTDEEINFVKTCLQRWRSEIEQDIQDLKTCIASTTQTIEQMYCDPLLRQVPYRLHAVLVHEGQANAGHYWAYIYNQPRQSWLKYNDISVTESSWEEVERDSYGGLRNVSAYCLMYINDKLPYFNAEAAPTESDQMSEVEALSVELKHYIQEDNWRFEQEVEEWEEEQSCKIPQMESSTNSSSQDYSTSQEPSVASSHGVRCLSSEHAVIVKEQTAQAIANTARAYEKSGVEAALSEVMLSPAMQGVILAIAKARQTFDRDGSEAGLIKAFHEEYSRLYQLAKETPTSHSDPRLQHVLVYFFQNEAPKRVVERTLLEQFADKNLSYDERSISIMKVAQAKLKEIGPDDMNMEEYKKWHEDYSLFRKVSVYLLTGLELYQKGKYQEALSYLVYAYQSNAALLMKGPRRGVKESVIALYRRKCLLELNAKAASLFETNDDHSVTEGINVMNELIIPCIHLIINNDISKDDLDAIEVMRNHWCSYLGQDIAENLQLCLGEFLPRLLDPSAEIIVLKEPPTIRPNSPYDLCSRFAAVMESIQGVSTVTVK
Outline: as §1

Measured: log2 ratio of Biotin-Ahx-Ub-VS probe labelling

CCN(C(=O)CCl)C1CCCCC1
inactive: USP19 0.1 | USP24 -0.333 | USP25 0.0335 | USP28 -0.0965
